Screening results (PubChem)
ALDH1A1 inh: ALDH1A1 (human) enzyme inhibition; Purified ALDH1A1, NADH fluorescence, propionaldehyde substrate; Potency, µM (top dose mostly 75.3 µM), for the others: at the top dose activity, negative = inhibition, usual class: inhibitors; 7.3% of 220,000 active; AID 1030;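 further: potency means the concentration at half of the fitted maximal effect; plate controls were no enzyme wells and a reference inhibitor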
Target sequence (P00352 whole entry, looked up): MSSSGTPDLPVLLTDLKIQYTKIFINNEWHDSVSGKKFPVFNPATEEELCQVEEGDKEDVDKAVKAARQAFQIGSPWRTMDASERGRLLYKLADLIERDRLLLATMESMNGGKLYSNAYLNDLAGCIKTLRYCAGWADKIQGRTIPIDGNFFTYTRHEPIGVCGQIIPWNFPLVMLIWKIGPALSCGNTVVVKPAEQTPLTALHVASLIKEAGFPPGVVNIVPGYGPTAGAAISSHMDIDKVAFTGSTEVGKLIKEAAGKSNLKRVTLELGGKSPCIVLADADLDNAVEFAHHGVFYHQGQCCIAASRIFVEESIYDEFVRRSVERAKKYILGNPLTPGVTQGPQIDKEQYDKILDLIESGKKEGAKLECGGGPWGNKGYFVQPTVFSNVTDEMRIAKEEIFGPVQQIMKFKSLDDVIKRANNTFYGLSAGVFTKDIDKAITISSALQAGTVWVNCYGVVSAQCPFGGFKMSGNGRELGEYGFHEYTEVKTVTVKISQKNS
HPGD block: HPGD (human) dehydrogenase inhibition. purified HPGD, NADH fluorescence kinetic, PGE2 substrate. Potency, µM, for the others: top-dose activity change, negative = inhibition, most hits filed as inhibitors. 4.3% of 150,000 active. P15428; further: potency means the concentration at half of the fitted maximal effect
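20 nM HPGD preincubated 15 min at room temperature with compound in 50 mM Tris-HCl pH 8, 0.01% Tween 20. Started with 1 mM NAD+ and 30 uM prostaglandin E2; NADH fluorescence (360/450 nm) read 5 times over 30-s intervals, last minus first.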
PNC assembly inh: perinucleolar compartment assembly inhibition; PC3M PTB-GFP, PNC prevalence imaging, 16 h; active compounds read low; activity change (PNC), negative = inhibition, % at 10 µM; 3.1% of 140,000 active;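 active means readout at or below -70, meaning at least 70% loss of cells showing the perinucleolar compartment, a nuclear body marking cancer cells; inconclusive means readout between -30 and a set limit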;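 further: plate controls were DMSO wells for no effect and camptothecin positive control wells for full effect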
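Compounds are pinned in duplicate onto adhered PC3M cells stably expressing GFP-tagged PTB and incubated 16 h at 37 C. Cells are then fixed, nuclei stained with Hoechst, and PNC-positive cells counted.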
* = called active by the depositor; ? = inconclusive; . = no result given; [ ] = another dose, or the depositor's remark. This is a sample that favours compounds with a hit; in the whole collection about 11% have one here. Unless noted, the call rests on the fitted dose curve; in most records, active means well fitted inhibition curve with a large enough effect (not every such curve was filed as active); inconclusive means small, poorly fitted or top-dose-only effect, or another doubt; inactive means no such curve, though single readings can be large or run the other way. Unless noted, on the % scale 0 is the no-effect control and ±100 the full control effect.

SMILES	ALDH1A1 inh	HPGD block	PNC assembly inh
CC(NC(=O)Nc1ccccc1)C(c1cccs1)N1CCOCC1 (stereo unspecified)	4.8%	-2.0%	-121.7*
CCn1c2ccccc2c2cc(NC(=O)c3cc(OC)cc(OC)c3)ccc21	?	?	-97.5*
COc1ccc(CC(C(=O)Nc2cccc(F)c2)c2nn[nH]n2)c(OC)c1 (stereo unspecified)	-0.8%	-3.0%	-3.8
Cc1nn(-c2ccc3ccccc3c2)c(=O)c2ccccc12	20µM*	.	.
Cc1cccc(CS(=O)(=O)Cc2ccc(C(=O)NCc3cccs3)o2)c1	-2.9%	.	.
Cc1sc2ncnc(SCC(=O)N(C)C3CCS(=O)(=O)C3)c2c1C (stereo unspecified)	-5.3%	.	.
NC1=NC(=O)/C(=C\c2cccnc2)S1	-5.1%	.	.
CN(C)c1ccc(O)c2c1C[C@@H]1C[C@H]3C(N(C)C)C(=O)C(C(N)=O)=C(O)[C@@]3(O)C(=O)C1=C2O (stereo partly specified)	-1.1%	28.2µM*	.
COc1ccc(OC)c(C2NC(=S)NC(C)=C2C(=O)Nc2ccccn2)c1 (stereo unspecified)	-3.6%	.	.
CC(O)CC(C)O (stereo unspecified)	0.8%	-5.3%	.
COc1ccc(C(=O)NCCSCc2ccccc2C)cc1	?	-11.8%	23.4
O=C(Cc1ccccc1)NCc1n[nH]c(=S)n1-c1ccccc1	-2.8%	.	.
COc1cccc(CNC(=S)Nc2cc(OC)ccc2OC)c1	-1.1%	.	.
C[C@@H](C(=O)NCCc1c[nH]c2ccccc12)[C@H]1C[C@]1(C)[C@H](NC(=O)OCc1ccccc1)c1ccccc1	10µM*	-19.2%	28.8
CCn1ncc(C2=NOC(C(=O)Nc3cccc(C(C)=O)c3)C2)c1C (stereo unspecified)	5.6%	-6.4%	-26.3
CCCC[n+]1c(-c2ccc(Cl)cc2Cl)csc1Nc1ccccc1	11.4%	-0.3%	?
Cc1ccc2cc(CCNC(=O)c3cccs3)c(=O)[nH]c2c1	?	?	67.9
c1ccc(CN=C2NN=C(c3ccccc3)CS2)cc1	22.4µM*	.	.
O=C(COC(=O)C1(c2ccc(F)cc2)CCCC1)NC1CC1	?	-2.2%	13.3
CC(C)(C)c1ccc(CN(Cc2ccco2)Cc2nnnn2C2CCCC2)cc1	?	-18.4%	?
COc1ccccc1N1CCN(CC(=O)Nc2ccc3c(c2)OCCO3)CC1	22.4µM*	.	.
CS(=O)(=O)Nc1ccc(C(=O)N2CCN(c3ccccc3F)CC2)cc1	9.8%	-15.8%	35.7
Cc1ccccc1CNC(=O)c1ccccc1	?	15.8µM*	?
C=CCn1c(O)c(CN2CCOCC2)c(C)c(C#N)c1=O	-6.2%	-13.8%	16.8
CCCc1nnc(NC(=O)CCC(=O)N2CCN(C3c4ccccc4-c4ccccc43)CC2)s1	-5.8%	-8.9%	68.0
SMILES	ALDH1A1 inh	HPGD block	PNC assembly inh
Cc1ccc(C(=O)c2cnc3ccccc3c2-c2ccccc2)cc1	12.6µM*	-15.1%	68.3
COc1cc(/C=N/Nc2nc(C)cc(C)n2)ccc1OC(=O)c1ccco1	-1.3%	-5.2%	52.7
Cc1cc(C2C(C#N)=C(N)Oc3n[nH]c(C)c32)c(C)s1 (stereo unspecified)	-7.5%	-21.9%	?
Cc1ccc(C(=O)c2oc3nc(C)cc(C)c3c2N)cc1	-1.7%	-20.5%	49.9
COc1ccc(-c2cc(-c3ccccc3)nc(SCC(=O)Nc3ncc(C)s3)c2C#N)cc1	?	?	0.8
O=C(CSC1=NCCS1)NC1CCCC1	6.7%	25.1µM*	46.3
C=CCOC(=O)C1CC=CCC1C(=O)Oc1ccc(F)cc1F (stereo unspecified)	1.8%	.	-13.2
C=C(C(=O)c1ccccc1)C(C(=C)C(=O)c1ccccc1)c1ccc(OC)cc1	1.6%	.	.
CCOC(=O)CSc1nc2ccc(S(=O)(=O)N3CCOCC3)cc2[nH]1	-12.0%	-6.5%	35.4
COC(=O)c1ccc(OC(=O)c2ccc(OC)cc2)c(OC)c1	-2.1%	.	.
COc1ccc2c(c1)nc(SCC(=O)c1ccc(Br)s1)n2C	28.2µM*	?	-23.7
CCOC(=O)C1=C(C)NC(=O)NC1c1ccc2c(c1)OCO2 (stereo unspecified)	-32.4%	-18.4%	59.8
COC(=O)N1[C@H](Cc2ccccc2)C=C[C@]1(C)C(=O)O	-10.0%	-13.7%	71.1
CC(O)/C=C/C1OC(=O)CC1Nc1ccc(C=O)cc1 (stereo unspecified)	0.447µM*	.	.
CC(C)OCCCNC(=O)CCSc1ccc(Cl)cc1	9.2%	-11.8%	-16.2
Cc1cc(C)nc(SCNC(=O)c2ccccc2)n1	-7.9%	14.1µM*	-9.5
COCCCNC(=S)NNC(=S)Nc1ccc(F)cc1F	7.94µM*	?	-8.6
O=C(Nc1cccc(Cl)c1)N1CCCC1	17.7%	-4.6%	13.4
O=C(Cn1cnc2ccccc21)c1ccc(Br)cc1	-12.9%	.	.
c1cncc(CSc2ncnc3nc[nH]c23)c1	1.6%[13.5 µM]	-2.6%	.
O=C1N=C(N2CCOCC2)SC1=C1CCCCC1	2µM*	-28.5%	-15.8
O=C(OCC(=O)N1CCN(C(=O)c2ccco2)CC1)c1cc(-c2ccccc2)nc2ccccc12	?	?	17.5
CC(C)NC(=S)N1CCN(C/C=C/c2ccccc2)CC1	14.6%	.	.
O=C(Nc1ccccc1)c1[nH]ncc1[N+](=O)[O-]	-0.1%	-19.0%	9.1
COc1cccc(C(=O)NC(=S)Nn2cnnc2)c1OC	7.94µM*	.	.
SMILES	ALDH1A1 inh	HPGD block	PNC assembly inh
Cc1c(F)cccc1NS(=O)(=O)c1ccc2c(c1)NC(=O)CO2	9.6%	.	.
O=C(Nc1nc2c(s1)CCCC2)c1ccc(Br)o1	?	-20.6%	-0.3
COc1ccc(CCNC(=O)c2cccnc2SC)cc1	7.9%	.	.
CCC(C)(C)NC(=O)CCn1c(-c2ccccc2)cc(C(C)=O)c1C	-10.1%	.	.
CCOCC(=O)Nc1ccc(C)c(Cl)c1	25.1µM*	15.8µM*	6.9
CCCC(=O)c1ccc(N2CCCCCC2)c(F)c1	?	15.8µM*	0.3
CNC(=O)CSc1nnc(-c2ccncc2)n1Cc1ccccc1	2.4%	-5.3%	10.1
Cc1cc(N2CCOCC2)nc(SCc2ccc(Cl)cc2Cl)n1	2.9%	-18.5%	45.9
CC(C)OCCCNC(=O)c1ccc2c(=O)n(Cc3ccc4c(c3)OCO4)c(=S)[nH]c2c1	13.3%	.	.
O=C(COC(=O)c1ccc2c(c1)C(=O)N(Cc1ccncc1)C2=O)Nc1cccc2ccccc12	3.4%	.	.
O=C(Cn1[nH]c(=O)c2ccccc2c1=O)Nc1ccc(-c2nnc3n2CCCCC3)cc1	14.1µM*	3.55µM*	-5.2
Cc1cc(C)n(C(=O)COc2ccc(Cl)cc2Cl)n1	3.8%	-9.7%	-22.7
Cc1ccc(-c2ccc(=O)n(CC(=O)N3CCN(c4cccc(C)c4)C(C)C3)n2)cc1 (stereo unspecified)	-7.3%	-12.5%	-24.1
